Compound activity from PubChem BioAssay.
CD11b adhes enh = enhancers of CD11b/CD18 adhesion to fibrinogen, primary screen, K562 cells, luminescence. 93,000 compounds, 0.07% hits. Integrin beta-2 (Homo sapiens) + Integrin alpha-M (Homo sapiens), P05107+P11215. ATPlite luminescence. activation, % at 10 µM;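 active = 10 µM primary screen giving 50% or more activity, confirmed by 40% or more on retest at that dose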
Target sequence (P05107 whole entry, looked up, other chains not shown): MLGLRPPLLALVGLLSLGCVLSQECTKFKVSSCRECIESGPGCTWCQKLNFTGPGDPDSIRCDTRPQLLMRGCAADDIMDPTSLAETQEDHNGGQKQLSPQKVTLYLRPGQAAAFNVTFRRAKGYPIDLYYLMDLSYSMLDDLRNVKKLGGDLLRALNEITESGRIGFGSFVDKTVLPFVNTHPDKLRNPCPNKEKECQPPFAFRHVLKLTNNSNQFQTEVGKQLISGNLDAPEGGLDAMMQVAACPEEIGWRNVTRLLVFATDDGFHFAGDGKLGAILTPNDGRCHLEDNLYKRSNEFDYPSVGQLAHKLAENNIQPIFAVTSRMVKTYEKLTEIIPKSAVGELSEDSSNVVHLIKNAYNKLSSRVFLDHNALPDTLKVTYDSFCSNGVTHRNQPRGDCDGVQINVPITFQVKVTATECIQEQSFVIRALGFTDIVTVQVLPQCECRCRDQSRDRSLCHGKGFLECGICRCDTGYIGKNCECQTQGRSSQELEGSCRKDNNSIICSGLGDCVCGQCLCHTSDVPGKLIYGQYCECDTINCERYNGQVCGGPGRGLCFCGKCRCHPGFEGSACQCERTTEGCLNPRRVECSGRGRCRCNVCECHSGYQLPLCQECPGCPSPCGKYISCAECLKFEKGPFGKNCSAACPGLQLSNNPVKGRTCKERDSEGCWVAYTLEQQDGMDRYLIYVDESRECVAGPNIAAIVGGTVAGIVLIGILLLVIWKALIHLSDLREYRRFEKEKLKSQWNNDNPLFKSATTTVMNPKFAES
MRP1 act = H69AR viability gain despite doxorubicin, primary screen, MRP-1 activator project, H69AR cells, CellTiter-Glo; 140,000 compounds, 0.61% hits; AID 799, 2007; viability rescue; viability increase, % at 10 µM;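 active = viability gain under doxorubicin at or above a set limit, the compound median plus 3 SD, cut at about 4.7% in these data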;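 also: MRP-1 overexpressing cells given doxorubicin 25 µM after compound pretreatment; 18-22 h compound pretreatment then 72 h with doxorubicin before readout; 0% = doxorubicin-only wells and 100% = vehicle-treated cells without doxorubicin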
Phagocyt inh = inhibitors of macrophage phagocytosis, primary screen, imaging, J774A.1 cells, IgG beads; J774A.1 macrophage IgG-bead phagocytosis; inhibition, % at 5 µM; 110,000 compounds, 0.07% hits;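 active = inhibition above the mean of the plate negative controls plus 5 SD, cut at about 13% in these data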;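 also: phagocytic index as fraction of beads internalized from green versus red external bead signal; plate controls were DMSO negative control for no effect and cytochalasin-D positive control for full effect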
FAK inh = FAK kinase inhibitors, primary screen, biochemical; Focal adhesion kinase 1 (Homo sapiens), Q05397; 97,000 compounds, 0.84% hits; inhibition, %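 (tested at 7 µM)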; biochemical FAK kinase activity assay;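 also: 0% = DMSO and 100% = reference compound high control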
CD11b adhes inh = inhibitors of CD11b/CD18 adhesion to fibrinogen, primary screen, K562 cells, luminescence. 93,000 compounds, 0.54% hits. inhibition, % at 10 µM. Integrin beta-2 (Homo sapiens) + Integrin alpha-M (Homo sapiens), P05107+P11215. ATPlite luminescence; Mn2+ added to activate the integrin;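 active = primary inhibition of 50% or more at 10 µM, then 40% or more on retest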
MRP resist rev = reversal of MRP1-mediated doxorubicin resistance, primary screen, H69AR cells, doxorubicin co-treatment; AID 602, 2007; differential viability (reversal), % at 10 µM; 85,000 compounds, 0.04% hits; H69AR cells + 2 uM doxorubicin, CellTiter-Glo, 72 h;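 active = viability drop by adding the cancer drug above about 55%, with treated viability meeting a 40% cutoff, limit read from the data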;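 also: viability without doxorubicin minus viability with 2 µM doxorubicin for each compound; larger differential means the compound sensitizes cells more to doxorubicin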
FAK inh confirm = FAK kinase inhibitors, retest, confirmation, biochemical | 750 compounds, 28% hits | FAK kinase biochemical inhibition assay | AID 794, 2007 | inhibition, % at 7 µM | shares compounds with FAK inh
Numbers without * were called inactive; / = no result given. Shown are actives, neighbours in structure and some others; about 1.5% of the full set was active somewhere. Rule as the data show it, unless noted: active = inhibition above about 19%; inactive = the rest.

SMILES	CD11b adhes enh	MRP1 act	Phagocyt inh	FAK inh	CD11b adhes inh	MRP resist rev	FAK inh confirm
Cc1ccc(C(C2C(=O)CC(C)(C)CC2=O)C2C(=O)CC(C)(C)CC2=O)s1	/	0	/	22*	/	/	0
CCOc1ccccc1C1CC(=O)Nc2cc(OC)c(OC)c(OC)c21 (centres undefined)	-2	-2	1	5	33	5	/
Cc1ccccc1C(=O)OC1OC(=O)C(Cl)=C1N1CCOCC1 (centres undefined)	/	-3	-2	/	/	/	/
O=C1c2ccccc2C(=O)C1c1ccncc1	-5	0	0	25*	23	-8	7
C=C(C)CN(CC)C(=O)COc1ccc(S(=O)(=O)Nc2ccc(OC)cc2)cc1	0	-1	0	30*	16	/	0
COc1cc(-c2cc(OC)c3c(C)oc(C)c3c(=O)c2)ccc1O	-1	-5	0	20*	4	-30	13
Cc1nc(NS(=O)(=O)c2cccs2)c2c3c(sc2n1)CCC3	0	0	0	-5	5	-5	/
CCOC(=O)N1CCC(=NNC(=O)c2ccc(O)cc2)CC1	/	2	-10	/	/	/	/
Cc1ccc(C(=O)CC(=O)COc2ccc(Cl)cc2)cc1	-2	0	-14	/	63	/	/
CN1C(=O)c2cccc3c(S(=O)(=O)NCc4ccco4)ccc1c23	0	-5	/	36*	-18	13	21*
Cc1cc2nsnc2c(S(=O)(=O)NCC(=O)O)c1C	-5	/	-1	0	-10	2	/
CCCOc1cc(C)c(S(=O)(=O)NC2CC(C)(C)NC(C)(C)C2)cc1C	/	-4	-3	/	/	/	/
CN(c1ccc(C(=O)Nc2ccccc2C(=O)N2CCCC2)cc1)S(C)(=O)=O	-6	-3	2	-5	-7	0	/
CCCCC1CC(CSC(=N)N)OC1=O (centres undefined)	/	2	/	0	/	5	/
Cc1ccc(OCC(=O)OCC(=O)c2c(N)n(C)c(=O)n(C)c2=O)cc1C	1	-1	-1	1	3	21	/
COc1ccc(C(=O)NC(=S)Nc2nc(C)c(C(=O)N(C)C)s2)cc1	-3	0	4	-2	14	/	/
O=C(O)[C@H](CO)Nc1ncnc2sc3c(c12)CCC3	/	-2	/	-3	/	-3	/
CCn1ncc(Cl)c1C(=O)Nc1cc([N+](=O)[O-])ccc1OC	/	0	0	/	/	/	/
Cc1cc(C)n2c(SC/C(O)=C(\C#N)c3nc4ccccc4[nH]3)nnc2n1	27	-2	-1	22*	-3	-11	2
CCc1c(C)nc(N)n2c(SCC(=O)N3CCN(c4ccccc4OC)CC3)nnc12	0	/	-1	/	7	20	/
Cc1nc(SCCO)c2oc3ccccc3c2n1	0	-1	1	5	4	13	/
CCN(CC)CCCOc1nc(C)nc2c1oc1ccccc12	4	-1	0	19*	-3	-21	3
CCCc1nc2sc3ccccc3c(=O)c2c(=O)n1Cc1ccco1	-2	-5	0	22*	5	-11	6
CCOc1ccc(S(=O)(=O)Nc2ccccc2SC)c2cccnc12	/	-4	/	20*	/	-19	11
CN(C)C(CNC(=O)c1cccnc1Sc1ccccc1)c1ccco1 (centres undefined)	-1	-2	-2	-2	-25	6	/
SMILES	CD11b adhes enh	MRP1 act	Phagocyt inh	FAK inh	CD11b adhes inh	MRP resist rev	FAK inh confirm
O=C(Nc1nnc(C2CC2)s1)c1ccncc1	/	2	/	-3	/	21	/
CCOc1ccc2[nH]c(=O)c(CN(Cc3nnnn3Cc3ccco3)C3CCCCC3)cc2c1	10	-5	1	39*	-11	-12	0
c1ccc2c(c1)ncn2-c1ccc(-c2ccnc(-c3ccncc3)n2)cc1	/	-4	/	29*	/	/	10
Cc1oc2cc(O)cc(C)c2c(=O)c1-c1cnn(-c2ccccc2)c1	0	-2	0	2	2	-7	/
COc1ccc(N2Cc3cccc(C(=O)N4CCOCC4)c3C2=O)cc1	-2	-3	-1	0	-3	7	/
O=C(CC1Sc2ccccc2NC1=O)OC(C(=O)NCCc1ccccc1)c1cccnc1 (centres undefined)	/	-3	/	33*	/	-1	2
CCOC(=O)Cc1csc(NC(=O)c2sc3nc4ccc(C)cc4cc3c2N)n1	/	0	/	-5	/	/	/
N#CCN1CCN(CC(=O)Nc2cccc3ccccc23)CC1	/	-3	/	4	/	-28	/
O=C(CSc1nnc(COc2ccccc2Cl)o1)NC(=O)NC1CCCC1	0	0	0	23*	-6	11	8
COCCNC(=O)C(OC(=O)CC1Sc2ccccc2NC1=O)c1ccncc1 (centres undefined)	2	-2	-2	-1	-8	-8	/
O=C(CNC(=O)c1ccco1)OCC(=O)c1ccc2c(c1)CCCC2	/	-1	/	27*	/	/	-3
CCn1cc(C2C3=C(CC(C)(C)CC3=O)N(c3ccccc3)C3=C2C(=O)CC(C)(C)C3)c(C)n1	/	-3	-6	/	/	/	/
CCCCC(CCC(=O)Nc1ccccc1C(=O)OCC)C(=O)O (centres undefined)	4	-1	0	3	-5	9	/
CN(C)CCCNCCNC(=O)/C=N\O	-1	-1	-5	5	1	/	/
O=C(Nc1ccc(-c2nc3ccc(NC(=O)c4cccs4)cc3[nH]2)cc1)c1cccs1	32	-2	-1	53*	3	-2	47*
Cc1sc(NC(=O)c2sc3nc4c(C)cccc4cc3c2N)c(C#N)c1C	/	-5	/	29*	/	/	7
C=CCn1c(P(=O)(O)c2ccccc2)nc2ccccc21	/	-3	/	35*	/	/	24*
Cc1nnc(NC(=O)CSc2cn(CCNC(=O)c3ccccc3)c3ccccc23)s1	-1	-2	0	-3	-2	6	/
O=C(c1ccco1)[C@@H]1[C@@H]2C(=O)N(c3ccc(Br)cc3)C(=O)[C@@H]2C2c3ccccc3C=CN21 (some centres undefined)	14	/	-1	19*	-14	1	4
Cc1csc(NC(=O)c2nc3nc(C)cc(C)n3n2)n1	0	-2	/	1	12	-3	/
CSc1ccccc1NC(=O)c1cccnc1	3	-1	0	-2	-48	6	/
CSc1ccccc1NC(=O)COc1ccc(Cl)cc1Cl	5	-3	2	/	-10	/	/
COc1ccc(-c2csc3ncnc(NCCN4CCOCC4)c23)cc1	-1	-2	0	4	7	-14	/
COc1ccccc1NC(=O)Cn1c(=O)n(CCc2c[nH]c3ccccc23)c(=O)c2cccnc21	/	-2	/	/	/	/	/
CCc1ccc2nc(SCC(=O)N(CC)CC)c(C#N)cc2c1	-2	-1	0	41*	-11	-14	27*
